From PubChem
PPC-1+TRAIL kill = kills PPC-1 cancer cells in the presence of TRAIL; PPC-1 cells + TRAIL, ATPLite viability luminescence; cell killing (% activity), % at 4 µM or 5 µM; 0.41% of 220,000 active; AID 1443;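 active = cell killing above 50% in the first pass at 4 µM, then a duplicate retest at 5 µM averaging 50% or more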
Peg3 prom inh = reduces Peg3 promoter-driven luciferase expression in HeLa; HeLa PEG-Prom luciferase reporter, luminescence, overnight; inhibition, % at 20 µM; 1.7% of 360,000 active;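 active = inhibition of at least 50% at 20 µM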
C8 TRAIL sens = caspase-8 TRAIL sensitization | NB7+C8 cells + TRAIL, ATPlite viability luminescence | inhibition (viability loss, TRAIL sensitization), % at 10 µM | 1% of 360,000 active | AID 624354;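 active = compounds causing at least 50% loss of cell viability in the single-dose screen, relative to plate controls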
CF NFkB inh = inhibitors of cystic fibrosis induced NF-kB. KKLEB NF-kB-GFP reporter, PAF-induced, GFP fluorescence overnight. inhibition, % at 5 µM. 0.86% of 360,000 active. AID 588850;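 active = at least 50% inhibition at 5 µM, scaled per plate between neutral and stimulator controls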;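 also: PAF is a Pseudomonas aeruginosa culture filtrate used as stimulus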
KKLEB cytotox = CF airway cell cytotoxicity counter-screen. KKLEB CF airway cells viability, ATPlite luminescence, overnight; stronger effect = lower value; cells stimulated with P. aeruginosa culture filtrate. activity change (cytotoxicity), % at 5 µM. 0.36% of 360,000 active. AID 602141;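 active = corrected activity change at or below -50% at 5 µM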
HIF-2a inh = inhibitors of HIF-2a; inhibition, % at 18.8 µM; AID 624352; 786-0 RCC cells HIF-2a reporter, luciferase luminescence, overnight; 0.72% of 360,000 active;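 active = inhibition of the luminescence signal of 40% or more relative to plate controls, in a single-dose primary screen at 18.75 µM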
CF NFkB inh conf = confirmation of cystic fibrosis induced NF-kB inhibitors | 64% of 1,300 active | AID 602472 | inhibition, % at 5 µM | shares compounds with CF NFkB inh | KKLEB CF airway cells, PAF-induced NF-kB-GFP fluorescence, overnight; in the data active = inhibition above about 40%;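 also: stimulus PAF is a Pseudomonas aeruginosa filtrate and not platelet activating factor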
Of the large screens only hits and unclear results are named; the others gave an inactive call (follow-up assays come after a bar, where shown). The list is not random: actives were taken first. Their share in the collection is about 3.1%.

CCOC(=O)[C@@H]1[C@H]2COc3ccc(Br)cc3[C@H]2N2C(=O)N(c3ccc(C)cc3)C(=O)[C@]12C	CF NFkB inh 51 (no result: PPC-1+TRAIL kill) | CF NFkB inh conf 42
Cc1sc2ncnc(Sc3ccccc3C(=O)O)c2c1C	none
O=C(COC(=O)c1c2c(nc3ccccc13)CCN(Cc1ccccc1)C2)Nc1c(F)cccc1F	Peg3 prom inh 50, CF NFkB inh 75 | CF NFkB inh conf 76
COc1ccc(/C=N/NC(=O)c2[nH]c3ccc(Br)cc3c2-c2ccccc2)cc1	CF NFkB inh 81 | CF NFkB inh conf 81
CCn1c(=O)cc(C(=O)OC)sc1=Nc1ccc(F)c(F)c1	Peg3 prom inh 65, CF NFkB inh 50 | CF NFkB inh conf inactive
C=CCNc1ncnc2c1ncn2[C@H]1CN(CCc2ccccc2)C[C@@H](CO)O1	none (no result: PPC-1+TRAIL kill)
O=C(COc1ccc(Cl)cc1)Nc1ncc([N+](=O)[O-])s1	CF NFkB inh 57 | CF NFkB inh conf 75
Nc1cccc2c1C(=O)N(C(=O)/C=C/c1ccc(F)cc1)C2=O	Peg3 prom inh 102, CF NFkB inh 65 | CF NFkB inh conf inactive
O=C(Nc1ccc2c(c1)OCO2)c1cc(-c2cccc(O)c2)on1	none (no result: PPC-1+TRAIL kill)
COc1cccc(-c2sc3ccc(OC)cc3c2-c2ccc(O)cc2)c1	none (no result: PPC-1+TRAIL kill)
Cc1c(C(=O)NC(=S)Nc2ccc(NC(=O)c3cccs3)cc2)oc2ccccc12	none (no result: PPC-1+TRAIL kill)
CN(C)CCNc1ncnc2c1ncn2[C@H]1CN(Cc2ccccc2)C[C@@H](CO)O1	none (no result: PPC-1+TRAIL kill)
CC(=O)Nc1ccc(S(=O)(=O)N(C)c2ccccc2)cc1	none
CN(CC(=O)Nc1ccccc1Cl)C(=O)COC(=O)c1nc(Cl)c(Cl)c(Cl)c1Cl	Peg3 prom inh 105, CF NFkB inh 87 (no result: PPC-1+TRAIL kill) | CF NFkB inh conf inactive
Cc1ccc(CNc2ncnc3ccc(-c4ccc(CO)o4)cc23)o1	CF NFkB inh 53 (no result: PPC-1+TRAIL kill) | CF NFkB inh conf 81
Cc1ccc(N2C(=O)c3ccccc3C2Nc2ccccc2F)nc1 (configuration not stated)	none
CN1CCn2cnc(C(=O)Nc3ccc(CNC(=O)OC(C)(C)C)cc3)c2C1=O	none (no result: PPC-1+TRAIL kill)
Cc1cccc(NC(=O)CN2C(=O)NC3(CCCC3)C2=O)n1	none (no result: PPC-1+TRAIL kill)
CCOC(=O)Nc1nc(-c2ccccc2)c(C(=O)c2ccccc2)s1	CF NFkB inh 53 | CF NFkB inh conf 77
CC(C)c1nc(SCC(=O)N2CCCc3ccccc32)c2c(=O)n(C)c(=O)n(C)c2n1	Peg3 prom inh 63, CF NFkB inh 64 | CF NFkB inh conf inactive
CC(C)=CCc1c(O)cc(O)c2c1OC(c1ccc(O)cc1)CC2=O (configuration not stated)	CF NFkB inh 53 (no result: PPC-1+TRAIL kill) | CF NFkB inh conf 72
O=C(Nc1cc(-c2nc3ncccc3o2)ccc1Cl)c1ccc([N+](=O)[O-])o1	Peg3 prom inh 88, CF NFkB inh 80 (no result: PPC-1+TRAIL kill) | CF NFkB inh conf inactive
COc1ccc(NC(=O)c2cc3c(-c4ccc(OC)c(OC)c4)nn(C)c3s2)cc1OC	CF NFkB inh 86.9 | CF NFkB inh conf 61.6
COc1cccc(NC(=O)Cn2nnc(C(=O)Nc3cc(Cl)ccc3OC)c2N)c1	CF NFkB inh 56 (no result: PPC-1+TRAIL kill) | CF NFkB inh conf inactive
FC(F)Sc1ccc(NC(=S)NC2CCCCC2)cc1	none
COc1ccc(C(=O)Nc2ccc(O)c3c(=O)cc(-c4cccc(Cl)c4)oc23)cc1	CF NFkB inh 50 | CF NFkB inh conf inactive
COC(=O)N1C(=O)[C@@](c2ccccc2)(C2CCCCC2)N1C(=O)OC	Peg3 prom inh 84, CF NFkB inh 66 (no result: PPC-1+TRAIL kill) | CF NFkB inh conf 49
CC(=O)Nc1ccc(NC(=O)COC(=O)c2c3c(nc4ccccc24)CCN(Cc2ccccc2)C3)cc1	CF NFkB inh 57 | CF NFkB inh conf 72
CC(C)(C)c1ccc(/C=C/C(=O)Nc2cccnc2)cc1	none (no result: PPC-1+TRAIL kill)
COC(=O)c1cccc(NC(=O)/C=C/c2cccc([N+](=O)[O-])c2)c1	none
Cn1cccc1C(=O)NC(=O)CSc1nc2ccccc2s1	none
CC(C)C[C@@H](CN1CCC[C@@H]1CN1C(=S)NC[C@@H]1Cc1ccc(O)cc1)N1C[C@H](Cc2ccc(O)cc2)N(CC2CCCCC2)C1=S	Peg3 prom inh 98.4, CF NFkB inh 67.1 (no result: PPC-1+TRAIL kill) | CF NFkB inh conf 46.1
Cc1c(CCC(=O)N2CCC(C(=O)NCCCCCC(=O)O)CC2)c(=O)oc2cc3oc4c(c3cc12)CCCC4	none (no result: PPC-1+TRAIL kill)
COc1ccc(OC)c(NC(=O)c2cccc(NC(=O)c3ccccc3C(=O)O)c2)c1	none (no result: PPC-1+TRAIL kill)
O=C(Oc1ccc(F)cc1C(=O)/C=C/c1cccs1)c1cccc([N+](=O)[O-])c1	CF NFkB inh 50 | CF NFkB inh conf 60
O=C(Oc1cc2oc(=O)cc(-c3ccccc3)c2cc1Cl)C1CCCCC1	CF NFkB inh 64 | CF NFkB inh conf 87
CC1CC2C3CCC4=CC(=O)C=CC4(C)[C@@]3(Cl)C(O)CC2(C)C1(O)C(=O)CO (some centres not stated)	CF NFkB inh 66 (no result: PPC-1+TRAIL kill) | CF NFkB inh conf inactive
O=c1c2cc(NC(=S)NCCN3CCCCCC3)ccc2nc2n1CCCCC2	none
O=C(CCc1ccccc1)N=C1SC2CS(=O)(=O)CC2N1Cc1ccccc1 (configuration not stated)	CF NFkB inh 50 (no result: PPC-1+TRAIL kill) | CF NFkB inh conf inactive
CN(C)C(=O)c1ccc(NC(=O)c2cc(-c3ccco3)nc3ccccc23)cc1	none (no result: PPC-1+TRAIL kill)
CCOc1ccc(-n2c(C)c(C(C)=O)c3cc(O)ccc32)cc1	CF NFkB inh 57 (no result: PPC-1+TRAIL kill) | CF NFkB inh conf 84
COc1ccccc1C(=O)NC(=O)COC(=O)CN1C(=O)NC(C)(C)C1=O	none (no result: PPC-1+TRAIL kill)
O=C(C1CCN(c2ncnc3c2nc2n3CCCCC2)CC1)N1CCN(c2ccccc2F)CC1	none (no result: PPC-1+TRAIL kill)
O=C(CN1C(=O)CCC1=O)Nc1nc(-c2nc3ccccc3s2)cs1	CF NFkB inh 71 | CF NFkB inh conf 92
COc1ccc(-n2c(C)cc(/C=C3/SC(=O)N(CC(=O)N4CCOCC4)C3=O)c2C)cc1	none
C[C@@H]1CC=C[C@H]2[C@H]1C(=O)N(Cc1ccccc1)[C@H]2c1cccc([N+](=O)[O-])c1	CF NFkB inh 56 | CF NFkB inh conf inactive
C/C(=C\[C@@H](NP(=O)(c1ccccc1)c1ccccc1)c1ccccc1)CO[Si](c1ccccc1)(c1ccccc1)C(C)(C)C	CF NFkB inh 54 (no result: PPC-1+TRAIL kill) | CF NFkB inh conf inactive
CCCCn1c(N)c(N(CC(C)C)C(=O)CC2OC(=O)c3ccccc32)c(=O)[nH]c1=O (configuration not stated)	none (no result: PPC-1+TRAIL kill)
COc1ccc(N(C)C(=O)C2CCN(S(=O)(=O)c3cccc4nonc34)CC2)cc1	none (no result: PPC-1+TRAIL kill)
CC(C)n1nc(C(=O)Nc2cccc(S(=O)(=O)N3CCOCC3)c2)c2ccccc2c1=O	none (no result: PPC-1+TRAIL kill)
NC(=O)c1sc2nc3c(c(-c4ccco4)c2c1N)CCCC3	CF NFkB inh 65 | CF NFkB inh conf 80
c1ccc(CNc2ncnc3c2cnn3-c2ccccc2)cc1	none
